Each structure is given as a SMILES string. The list shows a part of the results. Unmarked numbers belong to inactive results. Calls of active or inactive are those of the source.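 How the source made its calls, unless noted: active means average inhibition above a cutoff equal to the mean inhibition of all tested compounds plus one SD (cut at about 70% in these data); inactive means the rest.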

Chain of Photoreceptor-specific nuclear receptor (Homo sapiens) (Q9Y5X4 whole entry, looked up): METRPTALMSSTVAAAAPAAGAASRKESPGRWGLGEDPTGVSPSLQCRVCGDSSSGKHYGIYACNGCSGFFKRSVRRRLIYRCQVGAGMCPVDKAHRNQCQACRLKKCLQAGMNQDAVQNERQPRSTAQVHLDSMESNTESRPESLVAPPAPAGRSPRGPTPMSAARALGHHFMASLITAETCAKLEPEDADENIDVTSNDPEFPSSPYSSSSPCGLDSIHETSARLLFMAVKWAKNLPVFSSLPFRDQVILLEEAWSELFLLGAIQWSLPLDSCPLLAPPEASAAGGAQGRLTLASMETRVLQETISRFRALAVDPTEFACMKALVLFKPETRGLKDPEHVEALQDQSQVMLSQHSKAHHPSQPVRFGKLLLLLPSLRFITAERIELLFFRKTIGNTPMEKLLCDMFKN

In the first assay the target is Receptor-interacting serine/threonine-protein kinase 2 (Homo sapiens) (UniProt O43353). Briefly: NOD2-RIPK2 binding disruptors, retest, confirmation, fluorescence, CHO cells, BLA complementation, triplicate (AID 624370;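 active means mean inhibition across replicates above a set limit taken from the earlier primary screen, cut at about 21% in these data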;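 further: 0% = DMSO-only wells and the high end = clavulanate BLA-blocked wells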). The note with it: CCF4 FRET, at 4.98 µM, hits give high values.
Chain of Receptor-interacting serine/threonine-protein kinase 2 (Homo sapiens) (O43353 whole entry, looked up): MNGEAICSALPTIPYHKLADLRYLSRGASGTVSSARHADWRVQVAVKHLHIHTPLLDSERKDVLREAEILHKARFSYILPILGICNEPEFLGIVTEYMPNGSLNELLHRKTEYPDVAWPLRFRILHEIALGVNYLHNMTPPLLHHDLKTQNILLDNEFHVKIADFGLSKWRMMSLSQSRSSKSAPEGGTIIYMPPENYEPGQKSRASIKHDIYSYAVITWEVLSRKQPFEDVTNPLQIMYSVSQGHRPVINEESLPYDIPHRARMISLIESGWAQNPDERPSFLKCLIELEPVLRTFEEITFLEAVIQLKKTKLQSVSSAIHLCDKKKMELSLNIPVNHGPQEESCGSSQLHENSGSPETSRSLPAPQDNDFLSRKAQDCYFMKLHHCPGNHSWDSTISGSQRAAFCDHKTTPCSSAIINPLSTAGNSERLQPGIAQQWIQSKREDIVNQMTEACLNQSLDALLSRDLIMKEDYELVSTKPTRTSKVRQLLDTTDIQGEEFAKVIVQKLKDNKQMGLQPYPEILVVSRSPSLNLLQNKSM
Turning to `O=C1/C(=C\c2ccc([N+](=O)[O-])cc2)CS(=O)(=O)C/C1=C/c1ccc([N+](=O)[O-])cc1`, the inhibition was 91.8% (active).

With `CN1CCN(/N=C/c2ccc(-c3ccc([N+](=O)[O-])cc3)o2)CC1`, the inhibition was 17.4%.

As for `Cc1cccc2sc(N(CCCN(C)C)C(=O)CCS(=O)(=O)c3ccccc3)nc12`, the inhibition was 25.4% (active).

With `N#Cc1cccc(NC(=O)COC(=O)c2ccccc2C(=O)c2ccc(Cl)c([N+](=O)[O-])c2)c1`, the inhibition was 56.2% (active).

As for `COc1cc(NS(=O)(=O)c2ccc3ccccc3c2)c2ncccc2c1`, the inhibition is 35.7% (active).

In the case of `O=C(O)c1ccc2c(c1)C(=O)N(c1ccc(/C=C/C(=O)c3ccccc3)cc1)C2=O`, the inhibition is 5.5%.

As for `O=C1C(=O)N(CC2COc3ccccc3O2)c2ccccc21` (stereo unspecified), the inhibition is -7.75%.

Regarding `O=C(NC1=CC(=O)c2ccccc2C1=O)c1ccccc1`, the inhibition is 89% (active).

System in a further assay: not listed separately
Briefly: beta-lactamase reporter inhibitors in CHO cells, confirmation, artefact control for NOD2-RIPK2 interaction inhibitor project, cell-based, CHO-K1 CMV-bla, CCF4 FRET, fluorescence (AID 624371;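 active means mean inhibition above the low-control mean inhibition plus three low-control SD, cut at about 11% in these data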;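 further: 0% = DMSO only wells and 100% = clavulanate high control wells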). The following applies: CCF4 FRET ratio, counterscreen, at 4.98 µM, hits give high values. In general terms: Counterscreens check selectivity or assay interference.
Turning to `O=C1/C(=C\c2ccc([N+](=O)[O-])cc2)CS(=O)(=O)C/C1=C/c1ccc([N+](=O)[O-])cc1`, the inhibition was 4.33%.

Take `CN1CCN(/N=C/c2ccc(-c3ccc([N+](=O)[O-])cc3)o2)CC1`: the inhibition was 23.5% (active).

Take `Cc1cccc2sc(N(CCCN(C)C)C(=O)CCS(=O)(=O)c3ccccc3)nc12`: the inhibition is 7%.

On to `N#Cc1cccc(NC(=O)COC(=O)c2ccccc2C(=O)c2ccc(Cl)c([N+](=O)[O-])c2)c1`, for which the inhibition was 11.9% (active).

Regarding `COc1cc(NS(=O)(=O)c2ccc3ccccc3c2)c2ncccc2c1`, the inhibition was 18.9% (active).

Regarding `O=C(O)c1ccc2c(c1)C(=O)N(c1ccc(/C=C/C(=O)c3ccccc3)cc1)C2=O`, the inhibition was 0.39%.

For the compound `O=C1C(=O)N(CC2COc3ccccc3O2)c2ccccc21` (stereo unspecified), the inhibition was -10.2%.

In the case of `O=C(NC1=CC(=O)c2ccccc2C1=O)c1ccccc1`, the inhibition was -4.54%.

A further assay concerns the target Photoreceptor-specific nuclear receptor (Homo sapiens) (UniProt Q9Y5X4). Description: NR2E3 agonist confirmation in cells, cell-based, luminescence, CHO-S two-hybrid (AID 624378).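 Further: 0% = DMSO in NR2E3 cells and 100% = DMSO in cells lacking NR2E3.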 The note with it: CHO-S mammalian two-hybrid NR2E3-NCOR, luciferase luminescence; at 3.98 µM; hits give high values.
On to `CCC(C)C(N=C1NS(=O)(=O)c2ccccc21)C(=O)N1CCC(C)CC1` (stereo unspecified), for which the inhibition is 41%.

As for `O=C1/C(=C\c2ccc([N+](=O)[O-])cc2)CS(=O)(=O)C/C1=C/c1ccc([N+](=O)[O-])cc1`, the inhibition is 96% (active).

Turning to `CCCNc1ncnc2sc(C)c(C)c12`, the inhibition is 27.8%.

Consider `CCCC1CCC(=NNC(=S)NCCc2ccccc2)CC1` (stereo unspecified), for which the inhibition was 3.69%.

Consider `CN(C)C(=S)N=c1ssc(=S)n1Cc1ccco1`, for which the inhibition is -16.6%.

As for `COc1ccc(S(=O)(=O)NCCCCOc2ccc(Cl)cc2)cc1`, the inhibition was 97.5% (active).

As to `Oc1ccc(Br)cc1/C=N/Nc1ccccn1`, the inhibition is 99.3% (active).

With `c1ccc(C2c3[nH]c4ccccc4c3CCN2Cc2cccn2-c2cccnc2)nc1` (stereo unspecified), the inhibition was -1.67%.

For the compound `Cc1ccc(NS(=O)(=O)c2ccc(-c3coc(C)n3)cc2)c(C)c1`, the inhibition is 57.5%.

On to `Cc1cccc(NC(=O)c2ccc(COc3ccccc3[N+](=O)[O-])o2)n1`, for which the inhibition was 10%.

As for `CCOc1ccc(S(=O)(=O)N2CCCCCC2)c2ccccc12`, the inhibition was 50.4%.

Consider `Cc1cc2nc(-c3ccc(Cl)cc3)c(Cc3cccc(F)c3)n2c(C)c1Br`, for which the inhibition was 36.1%.

For the compound `Cc1[nH]n(-c2cccc(Cl)c2)c(=O)c1-c1ccc(Cl)cc1`, the inhibition was 97.8% (active).

With `OC(c1ccc(Cl)cc1)c1ncc(-c2ccc(Cl)cc2)[nH]1` (stereo unspecified), the inhibition was 79.4% (active).

Regarding `O=S(=O)(c1cccc(Cn2nnc(-c3ccc(F)cc3)n2)c1)N1CCOCC1`, the inhibition is 34.9%.

On to `O=C(c1ccc(N2CCCC2=O)cc1)N1CCN(c2ccc(C(F)(F)F)cc2[N+](=O)[O-])CC1`, for which the inhibition was 93.2% (active).

Take `Clc1ccc(-n2nnnc2-c2cnc(-c3ccccn3)nc2-c2cccs2)cc1`: the inhibition is 24.1%.

Consider `COc1cccc(CNS(=O)(=O)c2ccc3c(c2)CC(C)N3C(=O)C2CCC2)c1` (stereo unspecified), for which the inhibition was 73.3% (active).

With `CCC1(C)Cc2c(sc3[nH]c(=S)n(Cc4ccccc4)c(=O)c23)CO1` (stereo unspecified), the inhibition was 70.9% (active).

With `CN(Cc1cn(Cc2ccc(C(F)(F)F)cc2)nn1)C1CN(Cc2cn(Cc3ccc(C(F)(F)F)cc3)nn2)S(=O)(=O)C1` (stereo unspecified), the inhibition was 86.8% (active).

For the compound `COc1ccc(S(=O)(=O)N2CCN(C(C)C(=O)Nc3ccc(C(C)C)cc3)CC2)cc1` (stereo unspecified), the inhibition is -2.85%.

Consider `S=C(NN=Cc1ccccn1)Nc1ccccn1`, for which the inhibition was 79.5% (active).

For the compound `CSc1nsc(SC)c1NC(=O)OC1CCCCC1`, the inhibition was -5.88%.

Take `N#Cc1c(-c2ccccc2)nc(SCc2cccc(C(F)(F)F)c2)[nH]c1=O`: the inhibition is 43.6%.

For the compound `COc1cc(NS(=O)(=O)c2ccc3ccccc3c2)c2ncccc2c1`, the inhibition is -24.6%.

The inhibition is the change of the read-out against control, counted positive when it falls.

The values above are taken from PubChem BioAssay.
